Test systems include HCT-15 colon; HT29 colon; SNB-19 CNS; U251 CNS; PC-3 prostate; UACC-62 melanoma; LOX IMVI melanoma; SK-MEL-28 melanoma; SK-MEL-2 melanoma; EKVX NSCLC; SN12C renal; UO-31 renal; TK-10 renal; ACHN renal; CAKI-1 renal; A498 renal; CCRF-CEM leukemia; SK-MEL-5 melanoma; MOLT-4 leukemia.
What all share (assay): NCI-60 one-dose screen, 48 h (100 = growth as untreated, 0 = no growth, -100 = all killed)
Holding throughout (conditions): 10 µM unless noted

From PubChem BioAssay (NCI) come the findings set out here.

Compounds without any hit were thinned out: in the full panel of roughly 83,000, 20% have a hit.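 For each line, cells grew in 96-well plates with the test compound present at a single concentration for 48 hours.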 A number with no mark means an inactive call. Activity calls are given as the source filed them. Rule for the calls: active = growth percent below 10; inactive = the rest.

Turning to `CN(C)CCCN(c1nc(C(Cl)(Cl)Cl)ns1)c1nc(C(Cl)(Cl)Cl)ns1`, the growth in the assay with HCT-15 colon was 41.2%; in the assay on HT29 colon, 0.235% (active); in the assay with SNB-19 CNS it was 64.2%; with U251 CNS, 27.4%; with PC-3 prostate, 22.2%; with UACC-62 melanoma, 1.86% (active). Also, the growth is -31.4% (active) in the assay with LOX IMVI melanoma; 51.9% in the assay with SK-MEL-28 melanoma; 47% in the assay on SK-MEL-2 melanoma; 55.1% in the assay with EKVX NSCLC; 41.8% in the assay on SN12C renal; -84.7% (active) with UO-31 renal. For the same compound, the growth in the assay with TK-10 renal was 63.5%; in the assay on ACHN renal, 54.6%; in the assay on CAKI-1 renal, 43.9%; in the assay with A498 renal it was 73.7%; with CCRF-CEM leukemia, 30.3%.
In the case of `O=C(O)/C=C/C(=O)c1ccc(Cl)cc1`, the growth with HCT-15 colon is 103%; in the assay on HT29 colon, 91.3%; in the assay on SNB-19 CNS, 111%; with U251 CNS, 100%; in the assay with PC-3 prostate it was 106%; in the assay with UACC-62 melanoma it was 109%. Also, the growth is 105% in the assay with LOX IMVI melanoma; 115% with SK-MEL-28 melanoma; 109% with SK-MEL-2 melanoma; 114% in the assay on EKVX NSCLC; 112% with SN12C renal; 90.1% in the assay with UO-31 renal. The growth with TK-10 renal was 105%; with ACHN renal, 106%; in the assay on A498 renal, 107%.
With `NC(N)=N/N=C/c1ccc(-c2ccc(-c3cc(Cl)cc(Cl)c3)s2)cc1`, the growth was -74.5% (active) in the assay on HCT-15 colon; -74.9% (active) in the assay with HT29 colon; 40% with SNB-19 CNS; -84.1% (active) with U251 CNS; -38.5% (active) in the assay on PC-3 prostate; 86.9% in the assay with SK-MEL-5 melanoma. In addition, the growth was 48.2% in the assay on UACC-62 melanoma; 96.5% in the assay with SK-MEL-28 melanoma; 103% in the assay on SK-MEL-2 melanoma; 96.1% with EKVX NSCLC; -53.8% (active) in the assay on SN12C renal; 72.2% with UO-31 renal. Moreover, the growth was -68.8% (active) in the assay on TK-10 renal; -2.94% (active) with ACHN renal; 50% in the assay on CAKI-1 renal; 73% in the assay with A498 renal; 17.4% with MOLT-4 leukemia.
Turning to `Cc1ccc(S(=O)(=O)NCCCNc2cc(-c3cn(C(C)(C)C)nc3-c3cccc(O)c3)ccn2)cc1`, the growth with HCT-15 colon was 16.5%; with HT29 colon it was 12.8%; in the assay on SNB-19 CNS, 80%; with U251 CNS it was 58.1%; with PC-3 prostate it was 39.6%; in the assay with UACC-62 melanoma it was 66.8%. Besides, the growth with LOX IMVI melanoma is 13.5%; in the assay with SK-MEL-28 melanoma, 60.6%; in the assay with SK-MEL-2 melanoma, 70.4%; in the assay on EKVX NSCLC it was 61%; in the assay with SN12C renal, 64.6%; in the assay on UO-31 renal it was 73.2%. In addition, the growth in the assay with TK-10 renal was 107%; in the assay on ACHN renal it was 62.4%; in the assay on A498 renal, 85.1%; in the assay on CCRF-CEM leukemia it was 52.4%; in the assay on MOLT-4 leukemia it was 49.1%.
Consider `Cc1[nH]c2ccc(F)cc2c1CCNC(=O)C1CCN(C(=O)c2ccccc2)CC1`, for which the growth with HCT-15 colon was 94.4% [25 µM]; in the assay on HT29 colon, 95.2% [25 µM]; in the assay on SNB-19 CNS, 86.3% [25 µM]; with U251 CNS, 90.7% [25 µM]; with PC-3 prostate, 71% [25 µM]; in the assay with SK-MEL-5 melanoma it was 76% [25 µM]. In addition, the growth is 82.5% [25 µM] in the assay with UACC-62 melanoma; 96.4% [25 µM] in the assay with SK-MEL-28 melanoma; 98.9% [25 µM] in the assay on SK-MEL-2 melanoma; 77.9% [25 µM] with EKVX NSCLC; 94.5% [25 µM] in the assay with SN12C renal; 67.6% [25 µM] in the assay with UO-31 renal. Also, the growth in the assay on TK-10 renal is 91.1% [25 µM]; in the assay on ACHN renal, 97% [25 µM]; in the assay with A498 renal it was 56.2% [25 µM]; with MOLT-4 leukemia it was 88% [25 µM].
With `COc1cccc(/C=C2\Oc3cc(OCCCN4CCCC4)ccc3C2=O)c1`, the growth in the assay on HCT-15 colon is 19.3%; with HT29 colon it was 17.8%; with SNB-19 CNS, 87.9%; with U251 CNS, 75.6%; in the assay with PC-3 prostate, 69%; in the assay on UACC-62 melanoma, 96.7%. The growth was 20.6% in the assay with LOX IMVI melanoma; 100% in the assay on SK-MEL-28 melanoma; 107% with SK-MEL-2 melanoma; 85.3% with EKVX NSCLC; 85.2% in the assay on SN12C renal; 58.2% in the assay with UO-31 renal. For the same compound, the growth in the assay on TK-10 renal is 93.3%; in the assay on ACHN renal it was 93%; in the assay with CAKI-1 renal it was 85.5%; in the assay with CCRF-CEM leukemia it was 1.85% (active); with MOLT-4 leukemia, 59.5%.
`CCN(CC)c1ccc(/C=C2\Oc3ccc(O)c(I)c3C2=O)cc1`: the growth in the assay on HCT-15 colon was 37%; in the assay with HT29 colon it was 72.4%; in the assay with SNB-19 CNS it was 49.7%; with U251 CNS it was 49.1%; in the assay with PC-3 prostate it was 52.8%; in the assay with UACC-62 melanoma it was 49.8%. The growth in the assay on LOX IMVI melanoma is 34.2%; in the assay with SK-MEL-28 melanoma it was 74.3%; in the assay on SK-MEL-2 melanoma, 62.3%; with EKVX NSCLC, 73.3%; in the assay on SN12C renal, 76.9%; in the assay on UO-31 renal it was 46.3%. In addition, the growth is 74.2% in the assay on TK-10 renal; 54.9% in the assay on ACHN renal; 68.4% in the assay with CAKI-1 renal; 13.3% with CCRF-CEM leukemia; 16.4% in the assay with MOLT-4 leukemia.
Take `N=C(N)c1ccc(-c2ccc(-c3ccc(-c4cccs4)s3)s2)cc1`: the growth is 101% with HCT-15 colon; 95% in the assay on HT29 colon; 97.5% with SNB-19 CNS; 91.2% in the assay with U251 CNS; 89% with PC-3 prostate; 93.3% in the assay on UACC-62 melanoma. The growth is 102% in the assay on SK-MEL-28 melanoma; 108% in the assay on SK-MEL-2 melanoma; 90.1% in the assay with EKVX NSCLC; 93.7% in the assay on SN12C renal; 93% with UO-31 renal; 95.3% in the assay with TK-10 renal. The growth was 102% with ACHN renal; 106% with CAKI-1 renal; 20.6% in the assay on A498 renal; -47.8% (active) with CCRF-CEM leukemia; 98% with MOLT-4 leukemia.
With `COc1ccc(/C=C2\Oc3cc(OCCCN4CCCC4)ccc3C2=O)c(OC)c1`, the growth in the assay on HCT-15 colon was 17.8%; in the assay with HT29 colon it was 10.2%; in the assay on SNB-19 CNS it was 74.4%; in the assay on U251 CNS it was 54.4%; in the assay on PC-3 prostate it was 66.8%; with UACC-62 melanoma, 99.3%. Also, the growth with LOX IMVI melanoma is -27.7% (active); in the assay on SK-MEL-2 melanoma, 103%; in the assay on EKVX NSCLC it was 96.1%; in the assay on SN12C renal it was 91.8%; in the assay on UO-31 renal, 74.9%; with TK-10 renal, 103%. Moreover, the growth in the assay on ACHN renal was 91.4%; in the assay with CAKI-1 renal, 91.9%; with CCRF-CEM leukemia, 11.9%; with MOLT-4 leukemia, 32.7%.
